# High-throughput results: PubChem, National Center for Advancing Translational Sciences (NCATS)
# MCF10A rerep – A quantitative high throughput screen for small molecules that induce DNA re-replication in MCF 10a normal breast cells | MCF 10A DNA re-replication, Hoechst nuclear intensity, 48 h | Potency, µM (titrated, usually from 46.1 µM), for the others: top-dose activity, positive = re-replication, actives largely listed as activators | 350,000 compounds, 2.9% hits | AID 624296, 2012; note: potency is the fitted concentration of half-maximal effect; % of control where 0% means no effect; nearly all actives have a fitted effect of over 50% in size
# KB-V1 MDR tox – qHTS assay for MDR1-selective chemotherapeutics: Primary screen using the drug-selected MDR subline cells KB-V1. 400,000 compounds, 3.4% hits. KB-V1 MDR cells viability, CellTiter-Glo, 72 h. Potency, µM (doses to about 46.1 µM), usual class: cytotoxic; note: potency is the fitted concentration of half-maximal effect; % is set by controls: 0 for no effect and ±100 for the full control effect; nearly all actives have a fitted effect of over 60% in size
#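 Cytotoxicity via CellTiter-Glo luminescence after 72 h compound exposure at 37 degrees C. Cells: drug-selected KB-V1 line, DMEM phenol-red free plus 10% FBS. Compounds tested at multiple concentrations; normalized data fitted to concentration-effect curves.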
# SW480 rereplic – A quantitative high throughput screen for small molecules that induce DNA re-replication in SW480 colon adenocarcinoma cells | 340,000 compounds, 1.8% hits | Potency, µM (highest dose often 46.1 µM), for inactives: top-dose re-replication activation, most hits filed as activators | SW480 DNA re-replication, Hoechst DNA content imaging, 48 h | AID 624297, 2012; note: potency is the fitted concentration of half-maximal effect; % of control where 0% means no effect; nearly all actives have a fitted effect of over 55% in size
#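 Image-based DNA-content assay: after two days of treatment, nuclei were labelled with the DNA dye Hoechst and imaged, and hits were compounds raising the count of nuclei showing high fluorescence intensity.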
# D3 ag – qHTS of D3 Dopamine Receptor Agonist: qHTS; D(3) dopamine receptor (Homo sapiens), P35462; D3R DiscoveRx beta-arrestin cells, luminescence, 90 min; max activation, %; 410,000 compounds, 0.58% hits; AID 652048, 2013; in the data active = max activation above about 30%; note: 0% is about no effect
# Target sequence (P35462 whole entry, looked up): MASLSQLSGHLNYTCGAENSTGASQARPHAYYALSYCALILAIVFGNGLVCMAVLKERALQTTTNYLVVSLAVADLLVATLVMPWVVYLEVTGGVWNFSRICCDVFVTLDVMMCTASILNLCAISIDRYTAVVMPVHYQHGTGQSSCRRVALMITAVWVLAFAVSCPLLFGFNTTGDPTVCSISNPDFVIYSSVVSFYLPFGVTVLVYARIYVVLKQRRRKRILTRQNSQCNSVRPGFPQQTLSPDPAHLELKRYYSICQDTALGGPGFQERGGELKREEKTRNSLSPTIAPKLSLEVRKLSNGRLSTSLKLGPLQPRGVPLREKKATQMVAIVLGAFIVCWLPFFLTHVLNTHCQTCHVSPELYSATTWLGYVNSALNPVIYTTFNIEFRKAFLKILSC
#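 Agonist-mode cell screen: cells plated at 1500/well and incubated overnight at 37 °C, then exposed to library compounds for 90 min at 37 °C. Detection reagent was added for 30–60 min at room temperature, and luminescence was read.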
# KB-3-1 cytotox – qHTS assay for MDR1-selective chemotherapeutics: Primary screen using the parental adenocarcinoma cell KB-3-1. Potency, µM (titrated, usually from 46.1 µM), hits mostly cytotoxic. KB-3-1 viability, CellTiter-Glo ATP luminescence, 72 h. 400,000 compounds, 1.4% hits; note: potency is the fitted concentration of half-maximal effect; % is set by controls: 0 for no effect and ±100 for the full control effect; nearly all actives have a fitted effect of over 60% in size
#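 Cells are dispensed, compounds pinned in, plates held at 37 °C for 72 h, then CellTiter-Glo is added and luminescence read after 10 minutes. Cell line: parental KB-3-1 in phenol-red-free DMEM, 10% FBS.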
# DRD3 antagonist – qHTS of D3 Dopamine Receptor Antagonist: qHTS; D(3) dopamine receptor (Homo sapiens), P35462; D3R cells, DiscoveRx beta-arrestin luminescence, antagonist mode; hits give low values; max response, negative = inhibition, %; 360,000 compounds, 2.5% hits; AID 652054, 2013; in the data active = max response below about -50%; inconclusive = no clear call, values can overlap the other calls; note: % is set by controls: 0 for no effect and ±100 for the full control effect
#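 Cells expressing the human receptor were seeded at 1500 cells/well, incubated overnight at 37 degrees C in 5% CO2, then exposed to library compounds with dopamine controls for 90 minutes at 37 degrees C before luminescent detection.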
# Numbers without * were called inactive; i = inactive; ? = inconclusive; · = no result shown. Compounds with a hit are over-represented: about 8.9% of the library has one in this group of screens. Unless noted, calls come from the whole dose curve; as a rule, active = well fitted curve in the direction sought with a large enough effect; inconclusive = small, poorly fitted or top-dose-only effect, or another doubt; inactive = no such curve, though single readings can be large; an effect the other way counts as inactive or inconclusive.
SMILES,MCF10A rerep,KB-V1 MDR tox,SW480 rereplic,D3 ag,KB-3-1 cytotox,DRD3 antagonist
Cc1ccc(OCCCCN2CCC(C)CC2)c(Br)c1,15.1%,?,4.5%,-25.0,i,-95.6*
COc1cccc(CNC(=O)C2CCCN(S(=O)(=O)N(C)c3ccc(F)cc3)C2)c1OC (stereo not drawn),·,?,·,0.8,?,·
Cc1onc(-c2ccccc2)c1-c1nnc(-c2ccccc2C(F)(F)F)o1,?,i,1.4%,1.7,i,8.1
Cc1cnc2c(c1SCC(=O)N(C)c1ccccc1)c(=O)n(C)c(=O)n2C,·,i,·,2.1,i,·
CCNC(=O)COc1ccc(Br)cc1Cl,3.4%,?,-19.0%,0.5,i,-29.3
COc1cc(C2Nc3ccccc3C(=O)N2c2ccccc2)c(Br)cc1OCC(=O)O (stereo not drawn),-6.2%,i,23.1µM*,3.2,i,-17.4
COc1cc(-c2cc3n(C)c(C)c(CCC(=O)NC4CCC(C)CC4)c(=O)n3n2)cc(OC)c1OC (stereo not drawn),·,·,·,6.5,·,·
CCc1ccc(CNC(=O)c2ccc(CSc3nc4ccncc4n3Cc3ccccc3)cc2)cc1,·,i,·,-27.4,i,·
C/C(=N/NC(=O)c1ccc(C)s1)c1cccc(NC(=O)COc2ccc(Cl)cc2Cl)c1,9.2µM*,i,?,5.4,i,-11.4
COc1ccc(NC(=O)CSc2nc(N)cc(=O)[nH]2)cc1S(=O)(=O)N1CCCCC1,-6.5%,?,?,0.7,i,14.4
CC(C)Cn1c(N)c(C(=O)COC(=O)CC23CC4CC(CC(C4)C2)C3)c(=O)n(C)c1=O,11.6µM*,?,1.9%,6.3,?,30.1
CC(C)Nc1ncnc2c1cnn2-c1ccc(Cl)cc1,-9.0%,?,-0.9%,4.6,7.31µM*,10.0
O=C(Nc1ccc(F)cc1)Nc1ccc([N+](=O)[O-])cn1,-3.3%,i,-1.5%,-3.6,i,-10.9
Cc1c(/C=N\NC(=O)C2COc3ccc(C(C)(C)C)cc3O2)c2ccccc2n1C (stereo not drawn),?,?,-0.5%,58.5*,i,19.4
Cc1nn(C)c(C(=O)Sc2cccc(Cl)c2)c1[N+](=O)[O-],18.4µM*,i,?,-1.3,i,-9.1
CCCN(CCC)C(=S)NC(=O)c1ccc(Cl)cc1Cl,?,?,?,1.6,i,-181.6*
Cc1ccc(C(=O)NCc2ccc(F)cc2)cc1NC(=O)c1nsc2ccccc12,·,i,·,7.1,i,·
COc1cccc(C(=O)/C=C/c2ccc(OCC#N)c(OC)c2)c1,9.2µM*,?,23.1µM*,-8.4,?,-28.8
COc1ccccc1-c1nc(S(=O)(=O)c2ccc(Cl)cc2)c(N(C)C)o1,?,i,-14.8%,2.0,i,3.9
COc1ccc(Br)cc1CNC(=O)c1cc2n(n1)CCCN(Cc1ccc(C)cc1)C2=O,·,i,·,1.4,i,·
CN(C)CCn1c(=O)n(Cc2ccco2)c(=O)c2c3c(sc21)CCCCC3,?,i,20.6%,2.0,i,-4.0
CC(=O)c1ccc(NC(=O)CSc2nccn2C2CCCC2)cc1,·,·,·,7.2,·,·
COc1ccc(OC)c(/C=C/c2c([N+](=O)[O-])c(=O)n(C)c(=O)n2C)c1,-6.9%,i,16.8%,4.6,20.6µM*,2.6
C#CC(=O)N(c1cc(OC)ccc1OC)C(C(=O)NC1CCCC1)c1cccs1 (stereo not drawn),25.8%,?,0.146µM*,-6.4,14.6µM*,-62.2*
CCc1ccc(OCc2ccccc2C(=O)Nc2ccc3nc(C)cc(N)c3c2)cc1,·,?,·,·,16.4µM*,·
O=C(Nc1ccccc1)C(=O)Nc1ccc2c(c1)N(C(=O)C1CC1)CCC2,?,?,?,-0.7,23.1µM*,0.0
